Measured values as given in PubChem BioAssay AID434970 (Sanford-Burnham Center for Chemical Genomics, 2010).
Out of some 11,000 compounds screened, about 310 (2.8%) were called active. Rule as the data show it: active = activity change below about -85%; inactive = the rest. For the sample, actives were picked, then their nearest neighbours and some compounds at random.

test system: intestinal alkaline phosphatase [Mus musculus]; experiment: mouse intestinal phosphatase enzyme activation – biochemical, luminescence, single concentration, confirmation (AID 434970); settings: purified mouse IAP, CDP-Star luminescence, 30 min, at 10 µM; activation factor: measured here: IAP activation factor, stronger effect = higher value; activity change, negative = activation: stronger effect = lower value

| Compound | activation factor | activity change, negative = activation |
| --- | --- | --- |
| COc1cccc(NC(=O)C2CCN(Cc3cnn(-c4ccccc4)c3-n3cccc3)CC2)c1 | 2.01 | -101% (active) |
| COCc1c(C)cc(C)c(/C=N/O)c1C | 0.951 | 4.9% (inactive) |
| CCN(CC)c1nc(N)c2c(N)n(-c3ccccc3C)c(=S)c(C#N)c2c1C#N | 0.823 | 17.8% (inactive) |
| O=C(CN1CCN(Cc2ccc(Cl)cc2)CC1)N/N=C/c1ccncc1 | 0.975 | 2.5% (inactive) |
| O=C(Nc1ccccc1N1CCN(c2ccccc2)CC1)C12CC3CC(CC(C3)C1)C2 | 0.927 | 7.25% (inactive) |
| COc1cccc(-c2csc(N3CCN(C(=O)Nc4ccc(F)cc4)CC3)n2)c1 | 1.33 | -32.7% (inactive) |
| C#CCOCCOCCOCCNc1nc(N2CCN(C(=O)CCCCCCCCCCNC(=O)[C@H](CCCCN)n3cc(C)nn3)CC2)nc(N2CCN(C(=O)CCCCCCCCCCNC(=O)[C@@H]([C@H](C)CC)n3cc(CCCCCN)nn3)CC2)n1 | 3.63 | -263% (active) |
| CC(C)N1CC2=C(OC(N)=C(C#N)C2c2cccnc2)/C(=C/c2cccnc2)C1 (centres undefined) | 0.917 | 8.3% (inactive) |
| FC(F)Oc1ccc(NC(=S)NC2CCSc3ccccc32)cc1 (centres undefined) | 2.75 | -175% (active) |
| O=C(Nc1ccc(Cl)cc1)N[C@@H]1c2c(ccc3ccccc23)OC[C@@H]1CO | 4.85 | -385% (active) |
| CCOC(=O)c1ccc(N2CCN(c3ccc(F)cc3)CC2)c(NC(=O)Nc2cccc(OC)c2)c1 | 1.55 | -55% (inactive) |
| CC(NC(=S)NC1CCC(C(C)(C)C)CC1)c1ccccc1 (centres undefined) | 1.7 | -69.9% (inactive) |
| O=C(O)CCN1C(=O)NC2(CCCC2)C1=O | 1.15 | -15.3% (inactive) |
| Cc1cccc(NC(=S)NC2CC3CCCC(C2)N3Cc2cccs2)c1C (centres undefined) | 1.15 | -14.8% (inactive) |
| Cc1ccc(S(=O)(=O)NNC(=O)C2CCN(S(=O)(=O)c3ccc(C)cc3)CC2)cc1 | 0.962 | 3.85% (inactive) |
| O=C(Nc1nnc(SCc2ccccc2Cl)s1)C1COc2ccccc2O1 (centres undefined) | 0.965 | 3.5% (inactive) |
| COc1cccc(Cn2cnc3c(NS(=O)(=O)c4ccc(Cl)cc4Cl)c(C)c(C)cc32)c1 | 0.985 | 1.45% (inactive) |
| CC[C@]12c3[nH]c4cc(CCC(=O)N(C)C)ccc4c3CCN1C(=O)[C@@H](CC(=O)NC/C=C(\C)CCC=C(C)C)C[C@@H]2C(=O)N1CCN(C(=O)C2CC2)CC1 | 1.09 | -9.3% (inactive) |
| O=C(CSc1nnc(-c2cccs2)n1-c1cccc(Cl)c1)c1cccc2c1OCCO2 | 0.901 | 9.9% (inactive) |
| c1ccc(-c2cc3c(NCC4COc5ccccc5O4)ncnc3s2)cc1 (centres undefined) | 1.97 | -97.1% (active) |
| CCS(=O)(=O)n1nc(-c2ccccc2)nc1N | 0.926 | 7.4% (inactive) |
| COc1ccc(C2CC(c3cccc(F)c3)=NN2c2ccc(S(N)(=O)=O)cc2)cc1 (centres undefined) | 1.67 | -67.2% (inactive) |
| OC(c1cccc(OCc2ccccc2)c1)c1nnc(-c2ccccc2)o1 (centres undefined) | 1.03 | -3.4% (inactive) |

| Compound | activation factor | activity change, negative = activation |
| --- | --- | --- |
| CC(C)S(=O)(=O)c1csc(NC(=O)Nc2ccc(Cl)cc2)c1Cl | 2.16 | -116% (active) |
| COc1ccc(NC(=O)C2CCCN2c2ccc(OC)c(OC)c2)cc1OC (centres undefined) | 1.14 | -14.2% (inactive) |
| COc1cc(NC(=O)NC2Cc3ccccc3C2)cc(OC)c1 | 2.69 | -169% (active) |
| CC(C)c1ccc(NC(=O)C2CC(=O)Nc3nc4ccccc4n32)cc1 (centres undefined) | 2.38 | -138% (active) |
| Cc1ccc(NC(=O)NC2(C(=O)NCc3ccccc3)CCCCC2)cc1 | 2.31 | -131% (active) |
| Cc1cccc(NC(=O)c2cn(-c3ccccc3)nc2-c2ccccc2)c1 | 1.64 | -64% (inactive) |
| COc1ccc(NC(=O)NC23CC4(C)CC(C)(CC(C)(C4)C2)C3)cc1OC | 1.65 | -64.8% (inactive) |
| CCC(C)(C)NC(=O)C(c1ccccc1)N(C(=O)c1csnn1)C1CC1 (centres undefined) | 0.99 | 1% (inactive) |
| CCOC(=O)c1c(C)[nH]c(C)c1C(=O)CSc1nnc(-c2ccco2)n1Cc1ccccc1 | 1.03 | -3.25% (inactive) |
| COc1cccc(NC(=O)Nc2ccc3c(c2)CCC3)c1 | 2.9 | -190% (active) |
| COc1ccc(C2C(C(=O)Nc3ccccc3)=C(C)N=C3SCC(=O)N32)cc1 (centres undefined) | 0.843 | 15.7% (inactive) |
| C=CCN1C2CCCC1CC(NC(=O)Nc1cccc(C(C)=O)c1)C2 (centres undefined) | 0.972 | 2.8% (inactive) |
| CC(C)OC(=O)CSc1nc2cccnc2n1C1CCCCC1 | 0.982 | 1.75% (inactive) |
| Cc1cnc(-c2nnc(N(C)C(=O)C3CCOC3)s2)cn1 (centres undefined) | 0.996 | 0.45% (inactive) |
| [N-]=[N+]=CC(=O)CCCN1C(=O)c2ccccc2C1=O | 1.09 | -9.05% (inactive) |
| O=C(NCC1CC1)C1CCCN(S(=O)(=O)c2ccc(-n3cnnn3)cc2)C1 (centres undefined) | 1.01 | -0.9% (inactive) |
| COc1ccc(N2CCN(c3nc(NCCO)nc(N4CCOCC4)n3)CC2)cc1 | 0.927 | 7.25% (inactive) |
| O=C1C[C@@H]2CCN3C(=O)CCC[C@@H]([C@H]23)[C@@H]1Cc1ccccc1 | 0.964 | 3.55% (inactive) |
| CCN(CC)S(=O)(=O)c1ccc(NC(=O)Cn2c(=O)sc3ccccc32)cc1 | 1.31 | -30.9% (inactive) |
| COC(=O)c1ccc(N2CCN(C)CC2)c(NC(=O)c2cc3ccccc3o2)c1 | 1.03 | -3.1% (inactive) |
| COc1ccc(C2CC(c3ccccc3Cl)=NN2c2ccc(S(N)(=O)=O)cc2)cc1 (centres undefined) | 2.18 | -118% (active) |
| O=C1NC2(CCCCC2)C(=O)N1c1ccccc1 | 1.08 | -7.85% (inactive) |
| CCOc1ccc(-n2c(SCC(=O)NCc3ccco3)nc3c(c2=O)SCC3)cc1 | 0.865 | 13.5% (inactive) |

| Compound | activation factor | activity change, negative = activation |
| --- | --- | --- |
| Cc1oc(-c2ccc(Cl)cc2)nc1CN1CCC(C(=O)NCc2cccs2)CC1 | 1.19 | -19.5% (inactive) |
| O=C(NNS(=O)(=O)c1ccc(Cl)cc1)C1CCN(Cc2ccccc2)CC1 | 1.1 | -9.8% (inactive) |
| OC[C@@H]1[C@@H](c2ccc(F)cc2)C(c2cccc(Cl)c2)=NN1c1ccccc1 | 1.96 | -96.2% (inactive) |
| Cc1ccc(C)c(CN2CCC(CNC(=O)Nc3ccc(C)c(F)c3)CC2)c1 | 2.16 | -116% (active) |
| Cc1cc(NC(=O)CSc2ccc(-c3ccccc3)nn2)no1 | 0.978 | 2.15% (inactive) |
| O=C(Nc1ccc(Cl)c(Cl)c1)Nc1ccc(Br)cc1F | 2.24 | -124% (active) |
| O=C(NCc1cccs1)C(NS(=O)(=O)c1cccc2nsnc12)c1ccccc1 (centres undefined) | 0.974 | 2.65% (inactive) |
| C#CCOCCOCCOCCNc1nc(N2CCN(C(=O)CCCCCCCCCCNC(=O)Cn3cc(CCCCCN)nn3)CC2)nc(N2CCN(C(=O)CCCCCCCCCCNC(=O)[C@H]([C@@H](C)CC)n3cc(CCCCCN)nn3)CC2)n1 | 3.67 | -267% (active) |
| COc1cc2sc(-c3ccccc3OC)c(-c3ccc(OCCN4CCOCC4)cc3)c2cc1OC | 1 | -0.3% (inactive) |
| COc1ccc(NC(=O)Nc2ccc3c(c2)N(C)C(=O)CS3)cc1Cl | 1.91 | -90.9% (inactive) |
| COc1ccc(Cc2nn[nH]n2)cc1 | 1.18 | -17.9% (inactive) |
| O=C(c1cccs1)N1CCCC(c2ccccc2)C1 (centres undefined) | 0.929 | 7.1% (inactive) |
| Cc1onc(-c2ccccc2Cl)c1C(=O)OCC(=O)c1ccc2c(c1)OCCO2 | 0.972 | 2.85% (inactive) |
| COC(=O)c1sc2ncn(-n3c(C)ccc3C)c(=O)c2c1C | 1.03 | -3.25% (inactive) |
| CCOC(=O)c1[nH]c(C)c(CN(CCc2ccccc2)C(=O)CCC(=O)O)c1C | 0.977 | 2.3% (inactive) |
| NC(=O)CSc1nnc(-c2ccncc2)n1CCc1ccccc1 | 1.05 | -5.05% (inactive) |
| Cc1cccc(NC(=S)NCCN(C2CCCCC2)C2CCCC2)c1 | 1.23 | -23.1% (inactive) |
| O=C(Nc1cccc(Cl)c1)NC1CCN(C2CCCCC2)C1 (centres undefined) | 1.85 | -84.9% (inactive) |
| COc1ccc(OC)c(S(=O)(=O)n2nc(C)cc2C)c1 | 1.08 | -7.9% (inactive) |
| COc1cccc(N/C(C)=C/C(=O)c2ccc(Br)cc2)c1 | 1 | -0.05% (inactive) |
| O=C(Nc1cccn(Cc2ccc(F)cc2)c1=O)NC1CCCCC1 | 0.962 | 3.75% (inactive) |
| CSc1cccc(NC(=O)Nc2ccc(Cl)cc2)c1 | 2.06 | -106% (active) |
| CCC(C)OC(=O)C1=C(C)NC2=C(C(=O)C(C(=O)OC)C(C)C2)C1c1ccc(N(C)C)cc1 (centres undefined) | 1.06 | -6.35% (inactive) |

| Compound | activation factor | activity change, negative = activation |
| --- | --- | --- |
| COc1cc(-c2nnc3n2N=C(c2ccccc2)CS3)cc(OC)c1OC | 0.996 | 0.4% (inactive) |
| COc1ccc(N=NC2=C(O)CC(C)(C)CC2=O)c(OC)c1 | 0.743 | 25.7% (inactive) |
| O=C(NCC1CC1(Cl)Cl)Nc1ccc(Cl)c(Cl)c1 (centres undefined) | 2.53 | -153% (active) |
| O=C(Nc1ccccc1-c1ccccc1)NC1CC2CCCC(C1)N2CCc1ccccc1 (centres undefined) | 1.76 | -76.2% (inactive) |
| CC(C)OC(=O)c1cccc(NC(=O)c2ccccc2)c1 | 0.988 | 1.25% (inactive) |
| Cc1ccc(C)c(NC(=S)NC2CC3CCCC(C2)N3CC(C)C)c1 (centres undefined) | 1.24 | -23.9% (inactive) |
| O=C(NC[C@@H]1CC[C@@H](Cc2ccc(-c3ccccc3)cc2)O1)Nc1ccc(Br)cc1 | 4.1 | -310% (active) |
| CN1CCN(c2ccc(Cl)cc2NC(=O)c2ccc(S(=O)(=O)N3CCCCCC3)cc2)CC1 | 0.982 | 1.75% (inactive) |
| O=C(c1ccc(F)cc1)N1CCN(Cc2ccccc2Br)CC1 | 0.984 | 1.55% (inactive) |
| COc1cccc(-c2cc(C(=O)Nc3cc(C)nn3-c3ccccc3)no2)c1 | 1.1 | -10.2% (inactive) |
| NS(=O)(=O)c1ccc(N2N=C(c3ccccc3)CC2c2ccccc2)cc1 (centres undefined) | 1.6 | -59.6% (inactive) |
| O=C(CCCC(=O)N(CC(=O)NC1CCCCC1)Cc1ccccc1)Nc1ccccn1 | 1.16 | -15.6% (inactive) |
| Cc1ccc(NC(=O)Nc2ccc(F)cc2)cc1Cl | 1.51 | -50.8% (inactive) |
| O=S(=O)(NCc1cccs1)c1cccc(S(=O)(=O)N2CCCCC2)c1 | 0.903 | 9.65% (inactive) |
| O=C(Nc1cccc(F)c1)NC1CCCCCCC1 | 2.42 | -142% (active) |
| COC(=O)c1sccc1NC(=O)C1CC=CCC1C(=O)O (centres undefined) | 0.998 | 0.15% (inactive) |
| O=C(Cn1cnc2c(NCc3ccccc3)ncnc21)NCc1ccccc1 | 0.932 | 6.8% (inactive) |
| Cc1cccc(CCNC(=O)CCc2c(C)nc3ncnn3c2C)c1 | 0.906 | 9.35% (inactive) |
| CC(=O)c1ccc(NC(=O)Cn2nc(C)cc2C)cc1 | 0.948 | 5.2% (inactive) |
| COc1ccc(NC(=O)Nc2ccc3c(c2)C(=O)N([C@H](C)CO)C[C@H](C)[C@@H](CN(C)S(=O)(=O)c2ccc(OC)cc2)O3)cc1 | 1.77 | -77.3% (inactive) |
| OCCN1CCN(C(=S)c2ccc(Cl)c(Cl)c2)CC1 | 0.845 | 15.5% (inactive) |
| O=C(c1cccs1)[C@@H]1[C@@H]2C(=O)N(Cc3ccc4c(c3)OCO4)C(=O)[C@@H]2C2c3ccccc3C=CN21 (some centres undefined) | 0.569 | 43.1% (inactive) |
| Cc1cc(OCC(=O)Nc2cccc(S(=O)(=O)N3CCCCC3)c2)ccc1Cl | 1.81 | -81.3% (inactive) |
